From PubChem BioAssay (NCATS)
Records with an inconclusive call do not appear. A number with no mark means an inactive call. Active and inactive are the calls of the source. Calls follow the shape of the dose curve; as a rule, active = well fitted inhibition curve with a large enough effect; inconclusive = small, poorly fitted or top-dose-only effect, or effect the other way; inactive = no such curve, though single readings can be large or run the other way.

Experiment: Quantitative high throughput screen for delayed death inhibitors of the malarial parasite plastid, 96 hour incubation (AID 488745); also: nearly all actives have a fitted effect of over 70% in size
Settings: Plasmodium falciparum growth; series mostly up to 28.7 µM; activity change, negative = inhibition: at the top concentration
From the text: NIH Molecular Libraries Probe Production Network [MLPCN]
NIH Chemical Genomics Center [NCGC]
Assay Provider: David Fidock and Eric Ekland, Columbia University
The goal of this screen is to discover new antimalarial compounds that act by inhibiting the development of the apicoplast in the malarial parasite Plasmodium falciparum. The biochemical processes that make this organelle essential for erythrocytic stage parasites are not well understood. However, antibiotics such as azithromycin and tetracycline, which target the apicoplast translational machinery, have a potent antimalarial effect.
We have developed a cell-based assay that measures parasite growth based on the expression of an integrated copy of a firefly luciferase reporter. To detect small molecules that cause this 'delayed death' phenotype, erythrocytes infected with the luciferase-expressing parasites were incubated with compounds for either one or two generations, corresponding to 48 and 96 hours, respectively. Compounds that inhibit parasite growth in the second generation, but not the first, should be enriched in antimalarials that target the apicoplast. Growth inhibition is detected by a decrease in luciferase activity
Four microliters of culture medium (RPMI 1640 with 0.5% w/v Albumax (GIBCO), 24 mM sodium bicarbonate and 10 ug/mL gentamycin) were dispensed by a Multi-drop Combi into white solid 1536-well plates (Grenier) and 23 nL compound was added by a pin tool. Four microliters of infected erythrocytes (2% hematocrit, 0.1% parasitemia final concentration) in culture medium were dispensed and the plates incubated for 96 hours at 37 C in 5% CO2. Two microliters of luciferase detection reagent was added and luminescence was detected by a ViewLux (PerkinElmer) reader
% is scaled to controls: 0 for no effect and ±100 for the full control effect; potency is read from the fitted curve at half-maximal effect.

| Structure (SMILES) | activity change, negative = inhibition | Potency |
| --- | --- | --- |
| Nc1c2c(nc3ccccc13)CCCC2O (stereo not given) | 3.8% | – |
| CC(=O)Nc1nnc(S(N)(=O)=O)s1 | 0.841% | – |
| CCCNC(C)C(=O)Nc1ccccc1C (stereo not given) | -5.24% | – |
| CCCCCN(CCCCC)C(=O)C(CCC(=O)O)NC(=O)c1ccc(Cl)c(Cl)c1 (stereo not given) | -11.1% | – |
| O=C(O)CN(CCOCCOCCN(CC(=O)O)CC(=O)O)CC(=O)O | 5.83% | – |
| CCc1c(C)[nH]c2c1C(=O)C(CN1CCOCC1)CC2 (stereo not given) | 12.2% | – |
| CNCCC(Oc1ccccc1OC)c1ccccc1 (stereo not given) | 10.4% | – |
| CN1CCN(CC(=O)N2c3ccccc3C(=O)Nc3cccnc32)CC1 | 1.5% | – |
| Cc1cc(C)c(/C=C2\C(=O)Nc3ccccc32)[nH]1 | 23.2% | – |
| CCN(CC)CCNC(=O)c1ccc(NC(C)=O)cc1 | -10.6% | – |
| COC(=O)C1=C(C)NC(C)=C(C(=O)OCCN(C)Cc2ccccc2)C1c1cccc([N+](=O)[O-])c1 (stereo not given) | – | 3.29 µM (active) |
| CN(C)C(=O)Oc1ccc[n+](C)c1 | -29% | – |
| CCN1CCC[C@H]1CNC(=O)c1c(O)c(Cl)cc(Cl)c1OC | -1.21% | – |
| C[C@H](CS)C(=O)N1CCC[C@H]1C(=O)O | 1.86% | – |
| N[C@@H](COP(=O)(O)O)C(=O)O | 17.3% | – |
| CCn1cc(C(=O)O)c(=O)c2cc3c(cc21)OCO3 | 13.7% | – |
| CCCN(CCC)C(=O)C(CCC(=O)O)NC(=O)c1ccccc1 (stereo not given) | 2.11% | – |
| CCN(CC)CC(=O)Nc1c(C)cccc1C | -14.3% | – |
| NC/C=C/C(=O)O | 24.1% | – |
| COc1cc(Cc2cnc(N)nc2N)cc(OC)c1OC | -25.3% | – |

| Structure (SMILES) | activity change, negative = inhibition | Potency |
| --- | --- | --- |
| CC(C)NCC(O)c1cc(O)cc(O)c1 (stereo not given) | 4.29% | – |
| CN(C)CCN(Cc1cccs1)c1ccccn1 | 2.03% | – |
| CCCN(CCC)CCc1cccc2c1CC(=O)N2 | 6.03% | – |
| C[N+](C)(C)CCOC(N)=O | -25% | – |
| Cc1ccc(S(=O)(=O)NC(=O)NN2CCCCCC2)cc1 | 2.19% | – |
| CN(C)CCCN1c2ccccc2Sc2ccccc21 | 3.16% | – |
| NC(N)=NC(=O)Cc1c(Cl)cccc1Cl | – | 5.22 µM (active) |
| Cc1ccc(/C(=C\CN2CCCC2)c2ccccn2)cc1 | -29.2% | – |
| COCCc1ccc(OCC(O)CNC(C)C)cc1 (stereo not given) | 28.2% | – |
| NC(=O)N1c2ccccc2C=Cc2ccccc21 | -0.526% | – |
| Cc1nc2c([nH]1)c(=O)n(C)c(=O)n2Cc1ccco1 | 2.61% | – |
| COc1cc2c(cc1OC)-c1cc(=Nc3c(C)cc(C)cc3C)n(C)c(=O)n1CC2 | – | 3.7 µM (active) |
| CC(C)(C)NCC(O)c1cc(O)cc(O)c1 (stereo not given) | 2.64% | – |
| Nc1nc(N)c2nc(-c3ccccc3)c(N)nc2n1 | – | 8.28 µM (active) |
| Cc1ccc(=O)n(-c2ccccc2)c1 | 14.2% | – |
| CCn1ccnc1CC1COc2ccccc2O1 (stereo not given) | -0.543% | – |
| CN(C)CC[C@@H](c1ccc(Br)cc1)c1ccccn1 | 8.36% | – |
| COC(=O)[C@H]1[C@H]2C[C@@H]3c4[nH]c5cc(OC)ccc5c4CCN3C[C@H]2C[C@@H](OC(=O)c2cc(OC)c(OC)c(OC)c2)[C@@H]1OC | – | 0.928 µM (active) |
| NC(Cc1ccc(Cl)cc1)C(=O)O (stereo not given) | 18% | – |
| CCNC(=O)N1CCN(CCCC(c2ccc(F)cc2)c2ccc(F)cc2)CC1 | – | 1.65 µM (active) |
